Source: PubChem BioAssay (NCATS)
Several values for one entry are separate records, joined by “and”; a condition that tells them apart may be missing. Equal values may be shown once. Records with an inconclusive call do not appear. Activity calls are given as the source filed them. Unless noted, calls follow the shape of the dose curve; as a rule, active = well fitted curve in the direction sought with a large enough effect; inconclusive = small, poorly fitted or top-dose-only effect, or another doubt; inactive = no such curve, though single readings can be large; an effect the other way counts as inactive or inconclusive.

How the values were obtained:
[1] = biological target: Voltage-gated inwardly rectifying potassium channel KCNH2 (Homo sapiens) (UniProt Q12809); experiment: qHTS Assay for Small Molecule Inhibitors of the Human hERG Channel Activity (AID 588834);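 also: lower thallium flux fluorescence means stronger hERG block; nearly all actives have a fitted effect of over 50% in size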; also: potency is read from the fitted curve at half-maximal effect
Outline: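 Kinetic FDSS fluorescence; U2OS + hERG BacMam (~100 virus particles/cell); FluxOR Tl+ flux; ~10 min cpd; AC50 (Hill).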

[2] = biological target: Luciferin 4-monooxygenase (Photinus pyralis) (UniProt P08659); experiment: Biochemical firefly luciferase enzyme assay for NPC (AID 624030); also: nearly all actives have a fitted effect of over 70% in size; also: potency is read from the fitted curve at half-maximal effect
Outline: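 Counter-screen for direct inhibition of the luciferase enzyme by approved-drug library compounds, run at 10 nM enzyme in 50 mM Tris acetate (final). Luminescence was read within 5 min of enzyme-buffer addition and normalized to PTC124 versus DMSO (0%).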

[3] = S16 Schwann cell viability assay (CellTiter-Glo assay) (AID 624031); also: nearly all actives have a fitted effect of over 70% in size; also: potency is read from the fitted curve at half-maximal effect
Outline: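 Following overnight culture in 10% FBS DMEM, parental S16 rat Schwann cells are dosed for 24 h at 37 °C. Viability is read as CellTiter-Glo luminescence and expressed as % activity relative to DMSO (0%) and no-cell wells.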

[4] = S16 Schwann cell PMP22 intronic element firefly luciferase assay (AID 624032); also: nearly all actives have a fitted effect of over 30% in size; also: potency is read from the fitted curve at half-maximal effect
Outline: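 Rat S16 Schwann cells stably carrying a PMP22 intronic element-driven Fluc reporter were seeded overnight, then exposed to compounds for 24 h at 37 °C. Luminescence was normalized to PTC124 (positive control) and DMSO (0% activity).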

[5] = S16 Schwann cell PMP22 intronic element beta-lactamase assay (AID 624044; calls by dose curve; also: nearly all actives have a fitted effect of over 15% in size; also: potency is read from the fitted curve at half-maximal effect)
Outline: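 Rat S16 Schwann cells with beta-Lac driven by a PMP22 intronic element, compound-treated 24 h at 37 °C. LiveBLAzer FRET B/G read: 460 nm normalized to potassium clavulanate vs DMSO; 535 nm FRET as viability; concentration-effect curves classified.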

[6] = biological target: Glutaminase kidney isoform, mitochondrial (Homo sapiens) (UniProt O94925); experiment: qHTS for Inhibitors of Glutaminase (GLS): LOPAC Validation (AID 624146);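 also: glutamate product detected by oxidase and peroxidase coupled Amplex red fluorescence gain; series mostly up to about 46 µM; % is scaled to controls: 0 for no effect and ±100 for the full control effect; nearly all actives have a fitted effect of over 60% in size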
Outline: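 Human kidney-isoform GLS in 45 mM KH2PO4 pH 8.2, 0.02% Tween-20, with compound, started with 1mM L-Glutamine (added stock). Glutamate oxidase/HRP/Amplex red coupled fluorescence read at start and after 30 min at RT.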

[7] = qHTS of Trypanosoma Brucei Inhibitors: LOPAC Validation (AID 624147); also: 0% is about no effect
Outline: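 Glycolytic pyruvate kinase of T. brucei was incubated with substrate, test compound and 130 uM ADP for 45 minutes at room temperature. Luminescent Kinase-Glo Plus signal was measured after 10 minutes.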

[8] = biological target: Glucagon-like peptide 1 receptor (Homo sapiens) (UniProt P43220); experiment: qHTS of GLP-1 Receptor Agonists: LOPAC Validation (AID 624148);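 also: 0% is about no effect; higher luminescence signal means agonism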
Outline: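 HEK293 cells stably co-expressing a cAMP-responsive luciferase reporter and a hypersensitive GLP-1R were plated 12 h at 37 °C and exposed to compounds for 4-6 hr at 37 °C, 5% CO2. Luminescence was read 12 min after adding detection reagent.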

[9] = qHTS of Nrf2 Activators: LOPAC Validation (AID 624149); also: 0% is about no effect
Outline: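 Luminescence read-out of ARE-luciferase activation: AREc32_Fluc cells treated with compounds for 24 hr at 37 deg C, then lysed with Steady-Glo for 30 min at room temperature before reading.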

[10] = biological target: Thyroid hormone receptor beta (Homo sapiens) (UniProt P10828); experiment: qHTS assay for small molecule antagonists of thyroid hormone receptor beta signaling (AID 588547; active = well fitted inhibition curve with a large enough effect in the signal ratio, with a control signal flat, not every such curve was filed as active; the % refers to the signal ratio;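 also: cells stimulated with 0.4 nM T3 agonist during compound exposure; series mostly up to about 77 µM; % is scaled to controls: 0 for no effect and ±100 for the full control effect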); conditions: TR-UAS-bla HEK293, beta-lactamase ratio, antagonist mode, 18 h
Outline: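 TR-UAS-bla GripTite HEK293 cells in 2% charcoal/dextran FBS medium were preincubated 4 h at 37 C, given compound (0.59 nM to 92 uM) plus 0.4 nM T3 (final) for 18 h, then CCF4 for 2 h at RT; Hill fit gave IC50.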

Glutaminase kidney isoform, mitochondrial (Homo sapiens), sequence (O94925 whole entry, looked up, canonical isoform): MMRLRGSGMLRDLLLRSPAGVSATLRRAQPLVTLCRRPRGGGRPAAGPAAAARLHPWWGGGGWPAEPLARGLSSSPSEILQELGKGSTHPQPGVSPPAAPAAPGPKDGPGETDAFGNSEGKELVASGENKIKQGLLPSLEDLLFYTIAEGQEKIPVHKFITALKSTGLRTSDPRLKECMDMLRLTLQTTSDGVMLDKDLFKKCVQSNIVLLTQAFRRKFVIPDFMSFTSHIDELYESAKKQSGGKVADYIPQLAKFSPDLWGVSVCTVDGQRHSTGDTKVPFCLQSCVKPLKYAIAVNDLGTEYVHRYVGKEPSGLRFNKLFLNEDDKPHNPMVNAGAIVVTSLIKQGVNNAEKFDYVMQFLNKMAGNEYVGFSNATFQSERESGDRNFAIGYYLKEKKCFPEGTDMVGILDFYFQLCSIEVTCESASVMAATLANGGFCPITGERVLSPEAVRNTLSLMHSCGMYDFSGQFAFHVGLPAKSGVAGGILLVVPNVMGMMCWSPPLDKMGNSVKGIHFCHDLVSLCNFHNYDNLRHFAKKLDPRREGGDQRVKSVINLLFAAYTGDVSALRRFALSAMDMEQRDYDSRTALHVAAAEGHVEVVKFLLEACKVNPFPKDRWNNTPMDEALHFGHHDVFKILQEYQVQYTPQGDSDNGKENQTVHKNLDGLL
Voltage-gated inwardly rectifying potassium channel KCNH2 (Homo sapiens), sequence (Q12809 whole entry, looked up): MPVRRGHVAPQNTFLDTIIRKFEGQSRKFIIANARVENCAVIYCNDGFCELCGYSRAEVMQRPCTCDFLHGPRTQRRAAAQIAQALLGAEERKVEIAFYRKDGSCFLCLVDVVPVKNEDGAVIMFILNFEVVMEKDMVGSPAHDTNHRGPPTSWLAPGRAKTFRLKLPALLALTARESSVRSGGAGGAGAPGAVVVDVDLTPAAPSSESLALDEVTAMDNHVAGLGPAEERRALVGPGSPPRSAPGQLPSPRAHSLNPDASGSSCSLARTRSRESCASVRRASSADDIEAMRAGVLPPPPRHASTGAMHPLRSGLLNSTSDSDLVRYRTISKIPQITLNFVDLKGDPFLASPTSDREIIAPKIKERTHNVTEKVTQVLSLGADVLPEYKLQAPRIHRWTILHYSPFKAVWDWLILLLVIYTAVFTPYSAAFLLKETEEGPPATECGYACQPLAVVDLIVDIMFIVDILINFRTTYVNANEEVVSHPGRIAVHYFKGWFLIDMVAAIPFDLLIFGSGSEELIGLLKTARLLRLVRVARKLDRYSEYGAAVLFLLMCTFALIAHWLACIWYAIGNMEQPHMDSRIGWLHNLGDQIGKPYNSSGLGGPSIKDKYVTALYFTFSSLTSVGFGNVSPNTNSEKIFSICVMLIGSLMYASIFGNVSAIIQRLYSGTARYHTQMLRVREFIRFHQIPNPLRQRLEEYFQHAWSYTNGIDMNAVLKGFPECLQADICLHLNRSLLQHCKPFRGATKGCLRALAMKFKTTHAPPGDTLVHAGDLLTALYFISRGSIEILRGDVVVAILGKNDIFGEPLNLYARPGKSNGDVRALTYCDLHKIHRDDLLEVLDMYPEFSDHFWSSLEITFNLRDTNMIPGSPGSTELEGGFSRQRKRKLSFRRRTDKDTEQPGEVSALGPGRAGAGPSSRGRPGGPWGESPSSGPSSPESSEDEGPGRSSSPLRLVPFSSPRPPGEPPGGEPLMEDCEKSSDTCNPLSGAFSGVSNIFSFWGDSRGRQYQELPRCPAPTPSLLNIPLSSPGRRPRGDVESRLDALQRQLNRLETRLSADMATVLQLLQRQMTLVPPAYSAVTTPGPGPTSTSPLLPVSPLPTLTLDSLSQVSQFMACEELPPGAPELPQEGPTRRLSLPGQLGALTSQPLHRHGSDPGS
Thyroid hormone receptor beta (Homo sapiens), sequence (P10828 whole entry, looked up): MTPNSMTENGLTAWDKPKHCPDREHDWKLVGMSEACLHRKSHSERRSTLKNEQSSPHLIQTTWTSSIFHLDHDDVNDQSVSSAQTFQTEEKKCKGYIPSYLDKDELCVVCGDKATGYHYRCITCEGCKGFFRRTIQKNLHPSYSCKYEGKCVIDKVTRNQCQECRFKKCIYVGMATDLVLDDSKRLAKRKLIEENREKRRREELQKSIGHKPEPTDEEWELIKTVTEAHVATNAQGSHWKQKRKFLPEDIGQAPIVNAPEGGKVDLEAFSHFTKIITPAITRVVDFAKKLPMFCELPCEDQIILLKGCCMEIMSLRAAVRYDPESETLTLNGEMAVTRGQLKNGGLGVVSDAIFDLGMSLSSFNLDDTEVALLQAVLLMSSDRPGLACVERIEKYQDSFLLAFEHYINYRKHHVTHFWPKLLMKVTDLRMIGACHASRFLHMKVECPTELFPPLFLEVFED
Glucagon-like peptide 1 receptor (Homo sapiens), sequence (P43220 whole entry, looked up): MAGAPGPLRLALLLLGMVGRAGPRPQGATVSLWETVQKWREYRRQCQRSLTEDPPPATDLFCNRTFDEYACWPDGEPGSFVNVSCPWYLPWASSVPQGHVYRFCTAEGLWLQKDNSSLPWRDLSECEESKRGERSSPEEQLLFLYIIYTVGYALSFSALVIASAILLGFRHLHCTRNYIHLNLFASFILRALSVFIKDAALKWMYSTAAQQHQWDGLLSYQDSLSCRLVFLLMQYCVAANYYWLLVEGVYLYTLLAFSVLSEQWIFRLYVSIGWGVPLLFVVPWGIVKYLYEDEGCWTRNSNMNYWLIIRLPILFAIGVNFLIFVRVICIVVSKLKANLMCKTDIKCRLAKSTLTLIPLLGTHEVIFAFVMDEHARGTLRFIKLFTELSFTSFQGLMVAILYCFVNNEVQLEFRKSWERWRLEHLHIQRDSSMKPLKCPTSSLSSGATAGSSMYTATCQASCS
Luciferin 4-monooxygenase (Photinus pyralis), sequence (P08659 whole entry, looked up): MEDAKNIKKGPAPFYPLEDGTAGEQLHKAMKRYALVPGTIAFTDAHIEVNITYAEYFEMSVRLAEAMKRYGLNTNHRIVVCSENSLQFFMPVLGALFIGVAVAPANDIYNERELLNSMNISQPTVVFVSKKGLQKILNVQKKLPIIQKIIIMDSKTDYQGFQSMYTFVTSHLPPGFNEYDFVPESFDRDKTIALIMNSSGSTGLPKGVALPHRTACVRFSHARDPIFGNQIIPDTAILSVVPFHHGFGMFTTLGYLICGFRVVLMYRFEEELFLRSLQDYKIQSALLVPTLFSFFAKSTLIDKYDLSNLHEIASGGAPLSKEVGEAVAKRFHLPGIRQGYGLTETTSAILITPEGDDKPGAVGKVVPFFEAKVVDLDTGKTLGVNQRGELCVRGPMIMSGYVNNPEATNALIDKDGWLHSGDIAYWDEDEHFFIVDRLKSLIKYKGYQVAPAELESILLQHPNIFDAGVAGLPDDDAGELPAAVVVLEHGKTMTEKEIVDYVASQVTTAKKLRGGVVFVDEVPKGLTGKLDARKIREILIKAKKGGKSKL

CC(N=C(NC#N)Nc1ccncc1)C(C)(C)C (configuration not stated)
inactive: Potency [1] | Potency [2] | Potency [3] | Potency [4] | Potency [5] | Potency [6] | outcome [7] | outcome [8] | outcome [9]

CC(=O)[C@]1(O)Cc2c(O)c3c(c(O)c2[C@@H](O[C@H]2C[C@H](N)[C@H](O)[C@H](C)O2)C1)C(=O)c1ccccc1C3=O
active: Potency [1] 10 µM | Potency [3] 32.2 µM | Potency [5] 0.0999 µM
inactive: Potency [2] | Potency [4] | Potency [6] | outcome [7] | outcome [8] | outcome [9]

C[n+]1cc2c3c(ccc2c2ccc4cc5c(cc4c21)OCO5)OCO3
active: Potency [2] 7.21 µM | Potency [3] 3.22 µM | Potency [4] 8.09 µM | Potency [5] 15.8 µM
inactive: Potency [1] | outcome [7] | outcome [8] | outcome [9]

NC(=O)N1c2ccccc2C=Cc2ccccc21
inactive: activity change % (negative = inhibition) [10] 8.17% | Potency [1] | Potency [2] | Potency [3] | Potency [4] | Potency [6] | outcome [7] | outcome [8] | outcome [9]

FC(F)(F)c1ccccc1-n1ccnc1
inactive: Potency [1] | Potency [2] | Potency [3] | Potency [4] | Potency [5] | Potency [6] | outcome [7] | outcome [8] | outcome [9]

c1cnc(N2CCN(Cc3ccc4c(c3)OCO4)CC2)nc1
inactive: Potency [1] | Potency [2] | Potency [3] | Potency [4] | Potency [5] | outcome [7] | outcome [8] | outcome [9]

CN=C(NC#N)NCCSCc1nc[nH]c1C
inactive: activity change % (negative = inhibition) [10] 11.1% | Potency [1] | Potency [2] | Potency [3] | Potency [6] | outcome [7] | outcome [8] | outcome [9]

CC(C)(Oc1ccc(CCNC(=O)c2ccc(Cl)cc2)cc1)C(=O)O
inactive: activity change % (negative = inhibition) [10] 12.2% | Potency [1] | Potency [2] | Potency [3] | Potency [4] | Potency [6] | outcome [7] | outcome [8] | outcome [9]

CCCCOCCOCCOCc1cc2c(cc1CCC)OCO2
inactive: activity change % (negative = inhibition) [10] 4.23% and -22.6% | Potency [1] | Potency [2] | Potency [3] | Potency [4] | Potency [5]

CNCCC(Oc1ccccc1OC)c1ccccc1 (configuration not stated)
active: Potency [1] 12.6 µM and 6.31 µM
inactive: Potency [2] | Potency [3] | Potency [4] | Potency [5] | Potency [6] | outcome [7] | outcome [8] | outcome [9]

CCCN1C[C@H](CSC)C[C@@H]2c3cccc4[nH]cc(c34)C[C@H]21
active: Potency [1] 12.6 µM and 2 µM
inactive: Potency [2] | Potency [3] | Potency [4] | Potency [5] | Potency [6] | outcome [7] | outcome [8] | outcome [9]

NC(N)=NC(=O)Cc1c(Cl)cccc1Cl
inactive: Potency [1] | Potency [2] | Potency [3] | Potency [4] | Potency [5] | Potency [6] | outcome [7] | outcome [8] | outcome [9]

O=c1[nH]c(=O)n([C@H]2C[C@H](O)[C@@H](CO)O2)cc1Br
inactive: activity change % (negative = inhibition) [10] 7.23% | Potency [1] | Potency [2] | Potency [3] | Potency [6] | outcome [7] | outcome [8] | outcome [9]
active: Potency [4] 4.05 µM | Potency [5] 7.94 µM

CC(=O)Nc1nnc(S(N)(=O)=O)s1
inactive: activity change % (negative = inhibition) [10] -8.01% | Potency [1] | Potency [2] | Potency [3] | Potency [6] | outcome [7] | outcome [8] | outcome [9]

CN/C(=C\[N+](=O)[O-])NCCSCc1ccc(CN(C)C)o1
inactive: Potency [1] | Potency [2] | Potency [3] | Potency [4] | Potency [5] | Potency [6] | outcome [7] | outcome [8]

CC(=O)[C@@]1(O)CC[C@H]2[C@@H]3CCC4=CC(=O)CC[C@]4(C)[C@H]3CC[C@@]21C
inactive: Potency [1] | Potency [2] | Potency [3] | Potency [4] | Potency [5] | Potency [6] | outcome [7] | outcome [8] | outcome [9]

COc1ccc(CN(CCN(C)C)c2ccccn2)cc1
inactive: activity change % (negative = inhibition) [10] -10.9% | Potency [2] | Potency [3] | Potency [4] | Potency [6] | outcome [7] | outcome [8] | outcome [9]
active: Potency [1] 12.6 µM and 14.1 µM and 8.91 µM

CCOC(=O)c1cnc2c(cnn2CC)c1NN=C(C)C
inactive: Potency [1] | Potency [2] | Potency [3] | Potency [4] | Potency [5] | outcome [7] | outcome [8] | outcome [9]

CCn1nc(C(=O)O)c(=O)c2cc3c(cc21)OCO3
inactive: Potency [1] | Potency [2] | Potency [3] | Potency [4] | Potency [5] | Potency [6] | outcome [7] | outcome [8]

O=C(O)CCCCCCCC(=O)O
inactive: activity change % (negative = inhibition) [10] -5.44% | Potency [1] | Potency [2] | Potency [3] | Potency [4] | Potency [5] | Potency [6] | outcome [7] | outcome [8] | outcome [9]

NC(=Nc1ccccc1)Nc1ccccc1
inactive: activity change % (negative = inhibition) [10] -0.182% | Potency [2] | Potency [3] | Potency [4]

CCN(CC)CCOCCOC(=O)C1(c2ccccc2)CCCC1
active: Potency [1] 12.6 µM
inactive: Potency [2] | Potency [3] | Potency [4] | Potency [5] | Potency [6] | outcome [7] | outcome [8] | outcome [9]
